High-throughput results: PubChem BioAssay, several laboratories
HSP90 inh = inhibitors of HSP90 luciferase refolding in rabbit reticulocyte lysate; luciferase refolding luminescence, 3 h; inhibition, % at 5.6 µM; 0.91% of 290,000 active; AID 1789;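 active means inhibition above the screen-wide mean plus 3 SD, computed separately per campaign, cut at about 16% in these data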;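 further: 0% = DMSO wells and 100% = 60 µM geldanamycin wells; inhibitors lower the luminescence because luciferase stays unfolded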
HSF1 inh = HSF1 inhibition. NIH3T3-HGL HSE-luciferase, MG132-induced, luminescence 8 h; hits give low values. activity change, negative = inhibition, % at 7.5 µM (by protocol). 0.77% of 300,000 active;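 active means more than half of replicate wells show activity change below -50%, luminescence cut by over half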;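 further: luciferase reports HSF-1 transcriptional activity via heat shock element; 0% = median of DMSO wells and -100% = zero luminescence signal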
GAA850 FXN act = frataxin GAA850 promoter activation. AID 540364. 0.56% of 360,000 active. activation, % at 6 µM. HEK293 lucGAA850 FXN promoter luciferase reporter, 24 h; percent of 10 µM SAHA response;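 active means activation above the average of all compounds screened plus 3 SD, cutoff fixed separately per campaign, cut at about 7.5% in these data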;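 further: 0% = DMSO wells and 100% = 10 µM SAHA wells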
PG9 Ab binder = PG9 antibody binding by small molecule; TR-FRET gp120-PG9 antibody binding; inhibition, % at 6.7 µM; 0.43% of 360,000 active; in the data active means inhibition above about 8.5%
SMARCA2 activ = SMARCA2 function activation, primary screen. MG213 cells, MMTV-luciferase reporter, dexamethasone, overnight. activation, % at 9.1 µM. 1% of 370,000 active. AID 652017; in the data active means activation above about 7.8%;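 further: 0% = vehicle wells and 100% = reference activator wells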
AI-2 QS mod = modulators of Vibrio harveyi AI-2 quorum sensing system; Vibrio harveyi JMH597 AI-2 luminescence/OD600 ratio, 9 h; hits give low values; strain lacks LuxN and CqsS sensors; 0 = neutral-control median; activity change, % at 7.5 µM; 0.4% of 300,000 active; in the data active means activity change below about -75%, passing the limit was not always enough;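 further: luminescence divided by OD600 gain over 9 h not by final OD600 alone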
Starred values were filed as active, the others as inactive; / = no result shown. Only some compounds are listed: those with a hit (about 3.4% of all), similar ones and a draw of the others.

SMILES | HSP90 inh | HSF1 inh | GAA850 FXN act | PG9 Ab binder | SMARCA2 activ | AI-2 QS mod
COc1ccc(C(=O)CN2C(=O)c3ccccc3S2(=O)=O)cc1Br | 5.2 | -4.1 | -1.5 | -1.9 | 2.3 | -6.4
COC(=O)c1cccc(NC(=O)CN2CCN(Cc3ccccc3)CC2)c1 | -2.6 | -62.0* | 0.1 | 0.6 | 4.1 | 14.7
CCCCCc1ccc(-c2ccc(=O)[nH]n2)cc1 | 0.3 | 10.3 | 3.5 | 1.7 | -6.7 | -77.3*
O=C(O)CCNS(=O)(=O)c1ccccc1C(F)(F)F | 0.5 | -60.4* | -0.6 | -1.3 | -1.8 | 26.3
Cc1cc(NC(=O)COc2coc(CN3CCN(c4ccccc4F)CC3)cc2=O)no1 | / | -74.6* | -0.6 | -0.2 | -3.1 | 21.8
CCCn1c(SCC(=O)c2c(C)[nH]c(C)c2C(=O)OCC)nc2ccccc21 | -1.1 | -61.2* | -1.0 | -2.1 | 0.1 | -0.9
Fc1ccc(-c2nc3nc4ccccc4nc3n2Cc2ccco2)cc1 | 16.8* | 23.0 | 2.0 | 0.1 | 0.2 | 3.1
CC(C)(C)S(=O)(=O)N1C[C@@H]2C(=C(CCO)C[C@@H]3C(=O)N(c4ccccc4)C(=O)[C@@H]32)[C@H]1CCO | / | / | / | -1.2 | 6.4 | /
Cc1ccc(/C=N/NC(=O)C(O)c2ccccc2)o1 (stereo unspecified) | 2.2 | -1.1 | -0.3 | -1.3 | -2.2 | 8.5
COCCNC(=O)CN1C(=O)CC(C)(C)S(=O)(=O)c2ccccc21 | -2.8 | -2.2 | 13.1* | -1.5 | 5.7 | 25.8
COc1ccc(NC(=O)Cn2cnc3ccccc3c2=O)cc1OC | -3.0 | 1.8 | -0.2 | 1.4 | -1.7 | -76.3*
O=C(Nc1cccc2ccccc12)c1ccc([N+](=O)[O-])o1 | 1.7 | 57.7 | -1.1 | -1.1 | 2.0 | -128.0*
CCOC(=O)c1ccc2nc3c(cc2c1)CCS3 | -1.1 | -5.3 | 11.7* | -2.4 | 2.0 | 43.5
COc1ccc(NC(=O)CCNC(=O)Cn2cnc3ccccc3c2=O)cc1OC | -3.6 | 0.5 | -0.2 | -3.8 | 0.2 | 29.4
CCOc1ccc(-n2c(SCC(=O)NN=Cc3ccc(C(=O)O)cc3)nnc2-c2cccnc2)cc1 | / | / | / | / | -2.1 | /
Cc1ccc(N/C=C/C(=O)c2ccc(C)cc2)cc1 | 4.0 | 2.7 | 6.1 | 0.7 | 7.0 | 8.3
O=C(N/N=C/c1ccccc1)c1ccc2c(c1)OCO2 | 16.1* | 9.9 | 2.8 | -0.1 | 2.7 | -2.2
CN(C(=O)CCNC(=O)Cn1cnc2ccccc2c1=O)c1ccccc1F | -1.2 | -89.5* | 2.5 | -0.6 | 0.4 | 7.8
CCOc1ccc2nc(COC(=O)c3cccs3)c(C(=O)c3ccccc3)[n+]([O-])c2c1 | 0.0 | -16.3 | 2.5 | -0.6 | -3.3 | 6.9
O=C(Nc1ccccc1NC(=O)c1ccccc1F)c1ccccc1F | 0.8 | 21.7 | 0.0 | -2.4 | 4.1 | 14.4
COC(=O)C1=C(C)N(C)C(=NCc2cc(OC)c(OC)c(OC)c2)NC1c1cccc(C(F)(F)F)c1 (stereo unspecified) | / | / | / | 0.3 | 0.1 | /
CCCOc1ccc(C(=O)N2CCC(Oc3cccnc3)CC2)cc1 | / | / | / | / | 0.1 | /
C=CCN1C(=O)[C@@H](CC(=O)NCc2ccc(C)o2)[C@]2(C(=O)OCC)CCCCC/C=C/12 | / | / | / | / | 2.8 | /
COC(=O)Nc1sccc1C(=O)Nc1sccc1C(=O)OC | 2.8 | -65.2* | -1.6 | 4.3 | -2.7 | 9.6
CCOC(=O)C1=CCC(c2ccccc2C(F)(F)F)N(S(=O)(=O)c2ccc(C)cc2)C1 (stereo unspecified) | / | / | / | 0.0 | -3.5 | /
SMILES | HSP90 inh | HSF1 inh | GAA850 FXN act | PG9 Ab binder | SMARCA2 activ | AI-2 QS mod
Cc1[nH]c2ccccc2c1CC(=O)Nc1ccc(Oc2cccnc2)cc1 | / | / | / | 0.2 | -3.4 | /
C=CCN1[C@@H](CC(C)C)COc2cc(N3CCSCC3)ccc2S1(=O)=O | / | / | / | / | 0.1 | /
COc1ccc(-c2cc(C(=O)NN=Cc3ccccc3F)[nH]n2)cc1 | / | / | / | / | -1.7 | /
O=C(COc1nncc2ccccc12)NCCC1=CCCCC1 | 4.2 | -4.1 | 1.3 | 0.2 | -3.2 | -76.9*
O=C(Cc1noc2ccccc12)Nc1ccccn1 | 3.2 | 6.1 | 3.2 | -1.8 | 2.8 | 30.0
COc1ccc(C2=NOC(C(=O)N3CCCCCC3)C2)cc1OC (stereo unspecified) | -0.2 | -77.9* | -0.2 | / | / | 12.6
CCCCCCCCN1C(=O)[C@@H](CC(=O)N2CCCC2)C[C@@]2(C(=O)OC)C1=C[C@H](C(C)C)O[C@@H]2C1CC1 | / | / | / | / | -2.6 | /
